Bioassay records from PubChem BioAssay.
Sampled rows, rich in hits. Any-hit rate of the full collection: about 2.6%.
KOR antag MB: OPRK1 (human) antagonism, Maybridge screen; P41145; OPRK1 cells, antagonist mode, fluorescence readout; inhibition, % at 9 µM; actives 0.4% (n = 16,000); in the data active means inhibition above about 50%
luminol inh ctr: luminol signal inhibition, Nox1 inhibitor counter-screen | HRP/luminol/H2O2 chemiluminescence counterscreen | AID 1823 | inhibition, % at 6.7 µM | actives 0.4% (n = 16,000); further: reference of the scale not given here
TLR4-MyD88 inh: blocks binding of human TLR4 to MyD88; AID 811; inhibition, % at 10 µM; actives 0.06% (n = 16,000); Cell-based TLR4-MyD88 binding inhibition assay; in the data active means inhibition above about 45%
PME-1 Maybr inh: inhibitors of human PME-1 in Maybridge library; AID 2291; recombinant PME-1, FP-Rh probe fluorescence polarization; inhibition, % at 9 µM; actives 0.5% (n = 16,000); in the data active means inhibition above about 30%
Nox1 inhibitor: inhibitors of human NADPH oxidase 1 (Nox1) | actives 0.81% (n = 16,000) | inhibition, % at 6.7 µM | HT29 cells, luminol chemiluminescence ROS | Q9Y5S8
NOTCH ag: agonists of NOTCH signaling; NOTCH signaling luciferase reporter cells, luminescence; activation, % at 2.5 µM; actives 0.4% (n = 15,000); in the data active means activation above about 2.2%
* = called active by the depositor. Unless noted, no stated cut-off is given here; in the data, active means inhibition above about 75%; inactive means the rest.

Screening CC1=NN(c2ccccc2)C(=O)/C1=C\c1ccc(-c2cccc([N+](=O)[O-])c2)o1 returned KOR antag MB 11, luminol inh ctr -1, TLR4-MyD88 inh -5, PME-1 Maybr inh 5, Nox1 inhibitor -19 and NOTCH ag -1.
Screening N#Cc1c(N)nc2[nH]c(=S)[nH]c(=O)c2c1-c1ccc([N+](=O)[O-])cc1 returned KOR antag MB 3, luminol inh ctr 84*, TLR4-MyD88 inh -3, PME-1 Maybr inh 8, Nox1 inhibitor 24 and NOTCH ag -6.
For Cc1ccc(NC(=O)Nc2ccc(OCc3ccccc3)cc2)cc1NS(C)(=O)=O the results were KOR antag MB -5, luminol inh ctr -16, TLR4-MyD88 inh -13, PME-1 Maybr inh 4 and Nox1 inhibitor 16.
`CCOC(=O)NNC(=O)NC` gave KOR antag MB -5, luminol inh ctr 0, TLR4-MyD88 inh 2, PME-1 Maybr inh 1, Nox1 inhibitor -40 and NOTCH ag -1.
For Nc1nnc(Sc2cc3c(cc2[N+](=O)[O-])C(=O)NC3=O)s1 the results were KOR antag MB 6, luminol inh ctr -1, TLR4-MyD88 inh -4, PME-1 Maybr inh -3, Nox1 inhibitor 76* and NOTCH ag 1.
`COc1cccc(/C=C(\C#N)c2ccc([N+](=O)[O-])cc2)c1OC` gave KOR antag MB 69*, luminol inh ctr 2, TLR4-MyD88 inh -3, PME-1 Maybr inh -2, Nox1 inhibitor -5 and NOTCH ag 1.
Screening S=c1[nH]nc(NCCc2ccc(Cl)cc2)s1 returned KOR antag MB -5, luminol inh ctr 2, TLR4-MyD88 inh 2, PME-1 Maybr inh 5, Nox1 inhibitor 40 and NOTCH ag 0.
For CCn1c(CN2c3ccccc3Sc3ccccc32)n[nH]c1=S the results were KOR antag MB -14, luminol inh ctr 16, TLR4-MyD88 inh -6, PME-1 Maybr inh 14, Nox1 inhibitor 26 and NOTCH ag 0.
For COc1ccc(C(=O)C=C(C)C)c(O)c1O the results were KOR antag MB -21, luminol inh ctr 41, TLR4-MyD88 inh -3, PME-1 Maybr inh 2, Nox1 inhibitor 76* and NOTCH ag 0.
Screening N#Cc1ccc(N2CCN(S(=O)(=O)c3ccccc3)CC2)nc1 returned KOR antag MB -11, luminol inh ctr -1, TLR4-MyD88 inh -5, PME-1 Maybr inh 6, Nox1 inhibitor -7 and NOTCH ag 3.4*.
For FC(F)(F)COc1ccc(OCC(F)(F)F)c(-c2n[nH]c(=S)o2)c1 the results were KOR antag MB 15, luminol inh ctr 87*, TLR4-MyD88 inh -8, PME-1 Maybr inh 1, Nox1 inhibitor 15 and NOTCH ag 0.
For Cc1ccc(NC(=O)C(=O)N/N=C/c2ccccn2)cc1C the results were KOR antag MB 7, luminol inh ctr 2, TLR4-MyD88 inh -3, PME-1 Maybr inh -4, Nox1 inhibitor -44 and NOTCH ag -6.
Screening CCn1c(-c2cc(-c3ccccc3)sc2N)n[nH]c1=S returned KOR antag MB 5, luminol inh ctr 6, TLR4-MyD88 inh -3, PME-1 Maybr inh 10, Nox1 inhibitor 98* and NOTCH ag -1.
Screening OC(COc1ccc2c(c1)OCO2)CN1CCCN(c2nc3ccc(Cl)cc3s2)CC1 (centres undefined) returned KOR antag MB -5, luminol inh ctr 3, TLR4-MyD88 inh -5, PME-1 Maybr inh 5, Nox1 inhibitor -23 and NOTCH ag -1.
`C#Cc1cccc(NC(=O)c2sc3nc4c(c(-c5cccs5)c3c2N)CCCC4)c1` gave KOR antag MB 65*, luminol inh ctr 2, TLR4-MyD88 inh -4, PME-1 Maybr inh -1, Nox1 inhibitor -14 and NOTCH ag 1.
Nc1ccccc1SCc1ccc2nonc2c1 was read as KOR antag MB 14, luminol inh ctr -8, TLR4-MyD88 inh -2, PME-1 Maybr inh 5, Nox1 inhibitor 12 and NOTCH ag 0.
For O=S(=O)(NC1Cc2ccccc2C1)c1ccc(Cl)s1 the results were KOR antag MB -12, luminol inh ctr -2, TLR4-MyD88 inh 4, PME-1 Maybr inh 5, Nox1 inhibitor -16 and NOTCH ag 0.
For COC(=O)c1cc(NC(=O)/C=C/C(=O)O)ccc1N1CCOCC1 the results were KOR antag MB 19, luminol inh ctr 6, TLR4-MyD88 inh -1, PME-1 Maybr inh 1, Nox1 inhibitor 74 and NOTCH ag 0.
CNC(=S)NNC(=O)c1ccccn1 was read as KOR antag MB -3, luminol inh ctr 53, TLR4-MyD88 inh 5, PME-1 Maybr inh 1 and Nox1 inhibitor 87*.
